# The list is not random: actives were taken first. Their share in the collection is about 9.4%.
# Pf growth 48h: inhibits P. falciparum growth in the first generation, 48 h; hit rate 5.9% among 310,000; P. falciparum luciferase growth in erythrocytes, 48 h; AID 504832; Potency, µM (titrated, usually from 28.7 µM), for inactives: top-dose activity change, negative = inhibition, most hits filed as inhibitors; also: % is scaled to controls: 0 for no effect and ±100 for the full control effect
#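 Read-out is firefly luciferase luminescence from an integrated reporter in P. falciparum, so falling signal marks reduced parasite growth. Infected erythrocytes were at 2% hematocrit and 0.1% parasitemia (final) in Albumax-supplemented RPMI 1640.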
# SARS PLP yeast: blocks SARS-CoV papain-like protease in a yeast assay; S. cerevisiae expressing SARS-CoV PLpro, growth rescue; Potency, µM (highest dose often 32.9 µM), for the others: top-dose activity, positive = growth rescue, actives largely listed as activators; hit rate 0.19% among 330,000; AID 485353; calls by dose curve; also: 0% is about no effect; nearly all actives have a fitted effect of over 55% in size
# Pf growth 96h: P. falciparum growth inhibition at 96 hour, primary screen for plastid delayed-death inhibitors. P. falciparum luciferase reporter growth, 96 h. hit rate 6.9% among 320,000. AID 504834. Potency, µM (series often up to 28.7 µM), without a hit: top-dose activity change, negative = inhibition, hits mostly inhibitors; also: % is scaled to controls: 0 for no effect and ±100 for the full control effect
#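 P. falciparum expressing integrated firefly luciferase, in erythrocytes at 2% hematocrit, 0.05% parasitemia, incubated with compounds 96 h at 37 C, 5% CO2. Growth inhibition read as loss of luminescence; two-generation exposure targets delayed-death apicoplast inhibitors.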
# AMA1-RON2 inh: AMA1-RON2 (P. falciparum) interaction inhibition. AID 720542. AlphaScreen AMA1-biotinylated RON2 peptide binding. Potency, µM (top dose mostly 58.2 µM), without a hit: top-dose activity change, negative = inhibition, most hits filed as inhibitors. hit rate 0.2% among 360,000;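 also: 0% = vehicle wells and -100% = peptide control; nearly all actives have a fitted effect of over 45% in size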
#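 AMA1 (3D7) with his tag at 25 nM final met compounds first, then biotinylated RON2 peptide at 25 nM; detection used donor plus acceptor beads, 10 µg/mL apiece, read by AlphaScreen after 30 min at room temperature.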
# * = called active by the depositor; u = inconclusive; x = no result given; [ ] = remark or other dose. Unless noted, calls follow the shape of the dose curve; as a rule, active = well fitted curve in the direction sought with a large enough effect; inconclusive = small, poorly fitted or top-dose-only effect, or another doubt; inactive = no such curve, though single readings can be large; an effect the other way counts as inactive or inconclusive. Potency is read from the fitted curve at half-maximal effect.
SMILES,Pf growth 48h,SARS PLP yeast,Pf growth 96h,AMA1-RON2 inh
COc1ccccc1-c1cnc(C(O)c2ccc(Cl)c(F)c2)[nH]1 (stereo unspecified),x,x,x,0%
O=C(Cc1ccc2c(c1)OCCO2)Nc1cc(Cl)ccc1N1CCOCC1,12µM*,-2%,u,15%
CC1CCCC(C)N1C(=O)CN1c2cccc3cccc(c23)S1(=O)=O (stereo unspecified),x,-5%,x,-27%
Cc1ccc(-n2c(SCC(N)=O)nnc2-c2ccccn2)cc1,-2%,6%,x,-20%
Cc1ccc(NC2=C(N3CCOCC3)C(=O)c3ccccc3C2=O)cc1,2.1µM*,-20%,2.6µM*,24µM*
CC1=CC2OC3CC4OC(=O)C=CC=CC(=O)OCCC(C)C(O)C(=O)OCC2(CC1O)C4(C)C31CO1 (stereo unspecified),x,x,x,-1%
O=C(CSc1nc2ccc(Cl)cc2[nH]1)c1ccc2c(c1)OCO2,12µM*,-5%,13µM*,u
CCN(CC)C(=O)c1cnn(-c2ccccc2)c1NC(=O)c1ccco1,x,3%,-10%,0%
O=C(N/N=C/c1ccc[nH]1)c1ccc(O)cc1,67%,-1%,10µM*,22%
O=C(CSc1nc(O)cc(=O)n1-c1ccccc1)NC1CCCCC1,2.6µM*,7%,x,8%
COc1ccc(NC(=O)C2=C(C)NC(=S)NC2c2ccc(O)c(OC)c2)cc1 (stereo unspecified),10%,4%,-19%,4%
Cc1cccc(NC(=O)C2C3CCCCC32)c1 (stereo unspecified),-5%,-4%,0.19µM*,8%
Cc1ccc(-n2c(SCC(=O)NCc3ccco3)nc3nc4c(cc3c2=O)COC(C)(C)C4)cc1,9.3µM*,12%,-11%,1%
CCCN1CC(C)C(OC(C)=O)(c2ccccc2)CC1C (stereo unspecified),10%,2%,-21%,10%
C=C(C)CN(CC)Cc1c(C(=O)N(C)CCCC)nc2ccccn12,-9%,0%,9.3µM*,15%
COc1cccc(NC(=O)c2cc([N+](=O)[O-])ccc2NC(=O)CNCC2CCCO2)c1 (stereo unspecified),u,1%,29%,70%
CC(=O)Nc1ccc2c(c1)CCc1ccccc1-2,x,-5%,-17%,-5%
COc1ccc(N2CCN(C(=O)CCCSc3nc4ccccc4[nH]3)CC2)cc1,x,-9%,9.3µM*,-6%
O=C(Nc1ccc(OC(F)(F)F)cc1)C1CC(=O)N(Cc2ccco2)C1 (stereo unspecified),-8%,1%,7%,4%
N=C1/C(=C/c2cccn2Cc2ccc(F)cc2)C(=O)N=C2SC=CN12,-28%,1%,53%[5.75 µM],64%
Cc1noc(N)c1C1(O)C(=O)N(C(C)C)c2ccccc21 (stereo unspecified),-2%,-3%,u,-19%
CCOc1cccc(CN2CCCC(C(=O)c3cc(Cl)ccc3OC)C2)c1O (stereo unspecified),1.7µM*,5%,-28%,-4%
CN(C)S(=O)(=O)c1ccc2c(c1)C(=O)c1cc(S(=O)(=O)N(C)C)ccc1CC2,-16%,0%,u,x
COC(=O)c1sccc1NC(=O)Nc1ccccc1C,12%,0%,35%,-2%
Cc1cccc(C)c1NC(=O)CC12CCCN1CCC2,-9%,x,6µM*,x
SMILES,Pf growth 48h,SARS PLP yeast,Pf growth 96h,AMA1-RON2 inh
CC(CCc1ccco1)NC(=O)Cn1ncc2c(=O)oc3ccccc3c21 (stereo unspecified),0%,19%,u,3%
CC1(C)CC(=O)c2sc(NS(=O)(=O)c3cc(Cl)ccc3Cl)nc2C1,9%,2%,33%,1%
CCN1CCN(Cc2ccc(NC(=O)c3cc(NC(=O)c4cncc(-c5ccc(C#N)cc5)c4)cc(OC)c3)cc2C(F)(F)F)CC1,0.47µM*,-1%,0.1µM*,u
O=C(CN1C2=NCCN2c2ccccc21)c1ccco1,x,5%,13µM*,-15%
CCOC(=O)c1c(NC(C)=O)sc2c(OC)c(Br)ccc12,9%,-5%,x,1%
CCOc1cc(CN2CCCC(CNC(=O)c3ccc(F)cc3)C2)ccc1OC (stereo unspecified),u,1%,u,-7%
Cc1ccc(NC(=O)c2cnn(-c3ccccc3)c2NC(=O)c2ccco2)cc1C,63%,5%,12µM*,-3%
Cc1ccc(C)n1CCN1CCN(S(=O)(=O)c2ccc(F)cc2F)CC1,u,1%,13µM*,29%
Fc1ccc2[nH]c3c(N4CCN(c5ccccc5)CC4)ncnc3c2c1,13µM*,-15%,12µM*,-18%
CCN(CC)S(=O)(=O)c1ccc(N2CCOCC2)c(NC(=O)CC23CC4CC(CC(Br)(C4)C2)C3)c1,-20%,u,10µM*,2%[11.6 µM]
